This note sets out measurements from PubChem BioAssay AID1159580 (chemical genetic matrix, 2015).

Hit rate of the full screen: of about 5,500 compounds, about 2,000 (36%) were called active. About 18% were inconclusive and are not listed. This is one part of the list. Values without a mark were called inactive. Rule as the data show it: active = normalized growth mostly below about 0.91 (no sharp cut-off); inconclusive = no clear call, values can overlap the other calls; inactive = mostly above about 0.92.

This assay is described as follows: chemical genetic growth profiling, strain panel (AID 1159580).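 Also: tested at 20 µM; growth read once vehicle control cultures reached saturation at 30 °C; 1 = growth at the plate median or of vehicle wells; lower values mean less growth of the strain.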 Particulars: S. cerevisiae deletion strains, growth OD.

On to `CCCCCCCCCCCCCCC[C@H](O)[C@H](N)CO`, for which the normalized growth (locus YAL013W, strain DEP1, active compounds read low) was 0.976; the normalized growth (locus YAL040C, strain CLN3, active compounds read low) was 1.05; the normalized growth (locus YCL061C, strain MRC1 (second series), active compounds read low) is 0.987; the normalized growth (locus YDR363W, strain ESC2, active compounds read low) was 0.99; the normalized growth (locus YER002W, strain NOP16, active compounds read low) is 1.03; the normalized growth (locus YGR078C, strain PAC10, active compounds read low) is 1.01. The normalized growth reads like this: (locus YMR307W, strain GAS1, active compounds read low) 1.01; (locus YNL128W, strain TEP1, active compounds read low) 0.222 (active); (locus YNL175C, strain NOP13, active compounds read low) 0.643 (active); (locus YNL197C, strain WHI3, active compounds read low) 1.12 [resistant] (active); (locus YNL224C, strain SQS1, active compounds read low) 0.928; (locus YOR083W, strain WHI5 (second series), active compounds read low) 0.811 (active). Also, the normalized growth runs as follows: (locus YPL055C, strain LGE1, active compounds read low) 1.02; (locus YPL241C, strain CIN2, active compounds read low) 0.998.
